Screens (PubChem BioAssay)
This is a sample that favours compounds with a hit; in the whole collection about 7.3% have one here.
SMN2 splice up: qHTS Assay for Enhancers of SMN2 Splice Variant Expression | HEK293 SMN2-luciferase splicing reporter, luminescence, 30-36 h | Potency, µM (titrated, usually from 46.1 µM), most hits filed as activators | 210,000 compounds, 2.8% hits | AID 1458, 2008; also: nearly all actives have a fitted effect of over 55% in size
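HEK293 cells carry an SMN2 […]–luciferase reporter in which exon 7 inclusion puts luciferase in frame. Cells were plated 10-12 h before compound addition, then incubated 30-36 h at 37C. ONE-Glo luminescence was read; sodium butyrate at 4.5 mM final served as control.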
FLuc modulator: qHTS profiling assay for firefly luciferase inhibitor/activator using purifed enzyme and Km concentrations of substrates (counterscreen for miR-21 project). purified FLuc, Km substrates, luminescence inhibition. Potency, µM (doses to about 57.5 µM), actives largely listed as inhibitors. 360,000 compounds, 6.9% hits; also: nearly all actives have a fitted effect of over 55% in size
Target sequence (P08659 whole entry, looked up): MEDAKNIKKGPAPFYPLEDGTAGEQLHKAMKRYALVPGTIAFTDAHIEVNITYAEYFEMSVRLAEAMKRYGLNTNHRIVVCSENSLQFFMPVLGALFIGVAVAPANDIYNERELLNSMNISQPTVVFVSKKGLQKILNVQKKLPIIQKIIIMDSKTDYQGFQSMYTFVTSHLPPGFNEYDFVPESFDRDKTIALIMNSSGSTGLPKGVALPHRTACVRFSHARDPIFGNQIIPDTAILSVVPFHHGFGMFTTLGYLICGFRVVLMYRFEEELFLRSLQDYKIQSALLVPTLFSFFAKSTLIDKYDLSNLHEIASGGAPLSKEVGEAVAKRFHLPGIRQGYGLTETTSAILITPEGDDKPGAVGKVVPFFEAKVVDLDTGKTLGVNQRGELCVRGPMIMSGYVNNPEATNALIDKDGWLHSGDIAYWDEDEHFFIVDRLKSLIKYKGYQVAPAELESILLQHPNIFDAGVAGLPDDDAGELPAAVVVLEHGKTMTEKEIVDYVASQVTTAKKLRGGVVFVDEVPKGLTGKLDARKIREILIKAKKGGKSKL
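Purified P. pyralis luciferase, 10 nM final, with Km-level 10 uM D-luciferin and 10 uM ATP in 50 mM Tris acetate pH 7.5, 10 mM Mg acetate, 0.01% Tween-20, 0.05% BSA; 6-point qHTS titration about 60 µM downward; luminescence read.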
Rab9 prom act: qHTS Assay for Rab9 Promoter Activators; Huh7 Rab9 promoter-luciferase reporter, luminescence, 24 h; Potency, µM (top dose mostly 9.22 µM), hits mostly activators; 320,000 compounds, 2.8% hits; AID 485297, 2010; also: nearly all actives have a fitted effect of over 60% in size
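Measured in stably transfected Huh7 cells bearing a Rab9 promoter–luciferase construct: 24 h compound treatment at 37 °C, followed by luminescence detection.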
NPC1 promoter act: qHTS Assay for NPC1 Promoter Activators. Huh7 NPC1 promoter luciferase reporter, 24 h. Potency, µM (top dose mostly 9.22 µM), actives largely listed as activators. 320,000 compounds, 2.4% hits. AID 485313, 2010; also: nearly all actives have a fitted effect of over 60% in size
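Cells: Huh7 expressing luciferase under the NPC1 promoter, 1500/well. Seeded 2 h, compound added, incubated 24 h at 37 °C. Luciferase reagent, 10 min ambient, then luminescence.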
Luc counter: Counterscreen for Luciferase (Kinase-Glo TM) Inhibition; 200,000 compounds, 0.28% hits; Potency, µM (top dose mostly 38.3 µM), usual class: inhibitors; Luciferin 4-monooxygenase (Photuris pensylvanica), Q27757; Kinase-Glo luciferase, ATP luminescence, 8 min; also: nearly all actives have a fitted effect of over 60% in size
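Compound is pinned into ATP-containing buffer (10 uM ATP, imidazole pH 7.2, 7 mM MgCl2). Kinase-Glo luciferase reagent is then added. Light output is recorded following an 8-min room-temperature incubation.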
Each line names hits and unclear results; the compound was inactive in the other large screens. Calls follow the shape of the dose curve; as a rule, active = well fitted curve in the direction sought with a large enough effect; inconclusive = small, poorly fitted or top-dose-only effect, or another doubt; inactive = no such curve, though single readings can be large; an effect the other way counts as inactive or inconclusive.

Cc1nn(C(C)(C)C)c(C)c1/C=N/OC(=O)Nc1ccc(Cl)cc1	FLuc modulator 0.095µM (no result: SMN2 splice up, Luc counter)
c1ccc2c(c1)CCCC2	none (no result: FLuc modulator, Rab9 prom act, NPC1 promoter act, Luc counter)
Cc1cc(C=C2C(=O)N(C)C(=S)N(C)C2=O)c(C)n1-c1ccncc1	FLuc modulator 27µM (no result: SMN2 splice up, Luc counter)
CCCCCn1c(=O)c(C(=O)Nc2nc3ccccc3[nH]2)c(O)c2ccccc21	none (no result: SMN2 splice up, Luc counter)
CC(C)CC(=O)NC(Oc1ccc(Cl)cc1)C(Cl)(Cl)Cl (stereo unspecified)	none
CC(C)CNCCc1ccccn1	none (no result: FLuc modulator, Rab9 prom act, NPC1 promoter act)
Brc1ccc(-c2csc(N3CCCCC3)n2)cc1	FLuc modulator 9.5µM (no result: SMN2 splice up, Luc counter)
S=c1[nH]nc(-c2ccc3ccccc3n2)n1-c1ccc2c(c1)OCCO2	FLuc modulator inconclusive (no result: SMN2 splice up, Luc counter)
COc1cc(/C=C/C(=O)c2c(O)n(CCc3ccccc3)c(=O)[nH]c2=O)ccc1O	FLuc modulator 6.7µM
Cc1ccc(C(=O)Nc2nc3ccccc3[nH]2)cc1	FLuc modulator 0.095µM, Rab9 prom act 0.63µM, NPC1 promoter act 0.56µM (no result: SMN2 splice up, Luc counter)
C/C(=N\OC(=O)NC(C)C)c1sc(-c2ccc(Cl)cc2)nc1C	SMN2 splice up inconclusive, FLuc modulator 13µM, Rab9 prom act inconclusive, NPC1 promoter act inconclusive
CN(C)CCCc1c[nH]c2ccccc12	none (no result: FLuc modulator, Rab9 prom act, NPC1 promoter act)
Cc1ccc(C(=O)COC(=O)c2cccc(NC(=O)c3ccc(Br)cc3)c2)cc1	SMN2 splice up inconclusive, FLuc modulator 1.2µM (no result: Rab9 prom act, NPC1 promoter act, Luc counter)
COC(=O)c1ccc(CC(C(=O)c2ccccc2)N(C)C)cc1 (stereo unspecified)	FLuc modulator 15µM, Rab9 prom act inconclusive, NPC1 promoter act inconclusive (no result: SMN2 splice up, Luc counter)
C/C(=N\OC(=O)NC(C)C)c1sc(-c2ccccc2)nc1C	FLuc modulator inconclusive, Rab9 prom act inconclusive, NPC1 promoter act 4µM
COc1ccc(C(CC(=O)N2CCC3(CC2)OCCO3)NS(=O)(=O)c2ccc(F)cc2)cc1 (stereo unspecified)	Rab9 prom act 3.5µM
COc1ccc(CNCC(=O)N2CCC3(CC2)OCCO3)cc1	none
NC(Cc1nc2ccccc2[nH]1)c1ccc(Cl)cc1 (stereo unspecified)	FLuc modulator 11µM, Rab9 prom act inconclusive (no result: SMN2 splice up, Luc counter)
O=C(COC(=O)c1cccc(NC(=O)c2ccc(Br)cc2)c1)c1ccc(Br)cc1	FLuc modulator 4.3µM (no result: Rab9 prom act, NPC1 promoter act, Luc counter)
Cc1cc(C)cc(-n2c(C)cc(/C=C3\C(=O)NC(=O)N(C)C3=O)c2C)c1	none
CC(=O)C(Sc1ncnc2c1nnn2-c1ccc(F)cc1)C(=O)N(C)C (stereo unspecified)	SMN2 splice up inconclusive, FLuc modulator inconclusive
O=C(CSc1ncnc2c1nnn2-c1ccc(F)cc1)NCC1CCCO1 (stereo unspecified)	FLuc modulator 13µM
O=C(Oc1ccccc1)c1cccc(COC(=O)c2cnccn2)c1	SMN2 splice up inconclusive
O=C(OCc1ccc(Cl)c(Cl)c1)c1ccccn1	FLuc modulator 15µM
C[As+](C)(c1ccc(Br)c([N+](=O)[O-])c1)c1ccc(Br)c([N+](=O)[O-])c1.O=[N+]([O-])O	none (no result: FLuc modulator, Rab9 prom act, NPC1 promoter act)
CCOC(=O)c1cccc(NS(=O)(=O)c2ccc(NC(C)=O)cc2)c1	none
N#CC(C#N)=NNc1ccc([N+](=O)[O-])cc1	FLuc modulator 17µM (no result: SMN2 splice up, Luc counter)
COc1ccc(-c2n[nH]c(=S)n2-c2ccc3c(c2)OCCO3)cc1OC	FLuc modulator 12µM (no result: SMN2 splice up)
Cc1ccnc(-n2c(C)cc(C=C3C(=O)N(C)C(=S)N(C)C3=O)c2C)c1	FLuc modulator 19µM
CN(C)C(Cc1ccc(Cl)cc1)C(=O)c1ccccc1 (stereo unspecified)	FLuc modulator inconclusive (no result: SMN2 splice up, Luc counter)
CN(C)C(=O)Nc1ccc(Cl)cc1	none (no result: FLuc modulator, Rab9 prom act, NPC1 promoter act, Luc counter)
CCN(CC)c1ccc(/C=C2\C(=O)NC(=S)N(C)C2=O)o1	FLuc modulator 9.5µM, Rab9 prom act 1.3µM, NPC1 promoter act 1.4µM (no result: SMN2 splice up, Luc counter)
O=C1N[C@@]2(CN3CCC2CC3)C(=O)N1CN(Cc1ccccc1)c1ccccc1	none (no result: FLuc modulator, Rab9 prom act, NPC1 promoter act)
CCNC(=O)O/N=C(\C)c1sc(-c2ccc(Cl)cc2)nc1C	FLuc modulator 2.7µM, Rab9 prom act 3.5µM, NPC1 promoter act 1.4µM, Luc counter inconclusive
CC1(C)CCC(C)(C)c2c1ccc(O)c2Cc1c(O)ccc2c1C(C)(C)CCC2(C)C	none (no result: FLuc modulator, Rab9 prom act, NPC1 promoter act)
